From PubChem BioAssay
“And” between values parts separate entries of the source, which are not always exact repeats. Equal values may be shown once. The source made the active and inactive calls.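 The calls were made as follows, unless noted: active = thallium flux through the channel raised or lowered by more than 3 SD from vehicle-only wells, actives on both sides; inactive = the rest.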

Assays:
[1] = viability loss with induced miR-34 in A549 – imaging, A549 dox-inducible miR-34, nuclei and caspase counts, primary screen (AID 1347080;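 active = compounds whose cell count with miR-34 switched on is under 0.7 times the count with it off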); settings: A549 miR-34 inducible, Hoechst nuclei count, 48 h
[2] = galactose survival enhancers in mitochondrial complex I cybrids – cell-based, galactose medium, ATP luminescence, primary screen (AID 1645843;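 active = z-score of at least 1.8 in each of two replicates, scored against plate mean and spread of sample wells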;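 also: positive z means more ATP and so rescue of galactose-driven cybrid death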); settings: complex I mutant cybrid cells, 72 h, stronger effect = higher value
F380Y = experiment: BK channel mutant inhibitors and activators – cell-based, U2OS BacMam, thallium flux, beta subunits, selectivity assay, profiling panel (AID 1259406); settings: U2OS BacMam BK variants, at 30 µM;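 also: initial slope of Thallos dye fluorescence rise after thallium is added; log ratio against the mean of 0.3% DMSO vehicle wells on the same plate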
F380Y/beta1 = experiment: as above; settings: U2OS BacMam BK variants, at 30 µM
F380Y/beta2Delta = experiment: as above; settings: U2OS BacMam BK variants, at 30 µM
F380Y/beta4 = experiment: as above; settings: U2OS BacMam BK variants, at 30 µM
[3] = molecular target: Calcium-activated potassium channel subunit alpha-1 (Homo sapiens) + Leucine-rich repeat-containing protein 26 (Homo sapiens) (UniProt Q12791+Q2I0M4); experiment: as above; settings: U2OS BacMam BK variants, F380Y/Slo1WT/gamma1, at 30 µM
R275C = experiment: as above; settings: U2OS BacMam BK variants, at 30 µM
R275C/beta1 = experiment: as above; settings: U2OS BacMam BK variants, at 30 µM
R275C/beta2Delta = experiment: as above; settings: U2OS BacMam BK variants, at 30 µM
R275C/beta4 = experiment: as above; settings: U2OS BacMam BK variants, at 30 µM
R275C/Slo1WT/beta2 = experiment: as above; settings: U2OS BacMam BK variants, at 30 µM
[4] = P. berghei load reduction in hepatocytes – cell-based, HepG2, luciferase luminescence, HepG2 viability, primary screen (AID 624349; in the data active = parasite load remaining mostly below about 12%, no sharp cut-off; inactive = mostly above about 10%;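 also: 100% = mean of DMSO negative control wells on the same plate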); settings: P. berghei liver stage in HepG2, luciferase luminescence, concentration not given here; parasite load remaining: stronger effect = lower value; viability: measured here: HepG2 viability without parasites
[5] = signal quenchers or enhancers, Cy5 substrate/SSB – biochemical, NIH Clinical Collection, E. coli SSB, artefact control for HCV NS3 helicase inhibitor project (AID 743268; call rule not given here); settings: Cy5-oligo bound E. coli SSB, fluorescence interference
[6] = test system: Hepatitis C virus NS3 helicase; experiment: blockers of NS3h binding to DNA – biochemical, fluorescence polarization, NIH Clinical Collection, primary screen (AID 743270; call rule not given here); settings: NS3 helicase binding to Cy5-dT15 DNA, stronger effect = higher value, concentration not given here
[7] = molecular target: Single-stranded DNA-binding protein (Escherichia coli (strain K12)) (UniProt P0AGE0); experiment: SSB-ssDNA binding inhibitors – biochemical, fluorescence polarization, NIH Clinical Collection, counter-screen for HCV NS3 helicase inhibitor project (AID 743271; in the data active = inhibition above about 28%); settings: E. coli SSB-DNA binding, stronger effect = higher value, concentration not given here
[8] = compounds distorting NS3 helicase fluorescence signal – biochemical, NIH Clinical Collection, artefact control for HCV NS3 helicase inhibitor project (AID 743272; call rule not given here;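 also: HCV NS3 helicase with a Cy5 labelled single stranded DNA probe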); settings: fluorescence interference counterscreen, HCV NS3 helicase assay; stronger effect = lower value
[9] = test system: Neuropilin-2 / VEGF-C interaction (human); experiment: small molecules blocking Neuropilin-2/VEGF-C interaction – biochemical, microplate binding format, z-score (AID 743281; call rule not given here); settings: microplate NRP2/VEGF-C binding assay; stronger effect = lower value
[10] = modulation of C. elegans fzo-1 (AID 1259413; call rule not given here;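 also: fzo-1 mutant C. elegans worms in liquid wells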); settings: C. elegans fzo-1 modulator screen, mean read-out; stronger effect = higher value
[11] = MELAS cybrid and Rieske KO viability enhancers – cell-based, MELAS cybrids, Rieske KO mouse fibroblasts, CellTiter-Glo, primary screen (AID 1508586;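 active = mean z-score across replicates of 1.96 or higher in either the MELAS or the Rieske mutant cell line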;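 also: z relative to plate mean and SD of compound and empty wells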); settings: low glucose
[12] = stronger effect = lower value, cell number ratio, induced over uninduced
[13] = measured here: relative caspase fold change +Dox/-Dox
[14] = measured here: total cells with miR-34 induction, stronger effect = lower value
[15] = measured here: total cells without miR-34 induction
[16] = MELAS cybrid survival, CellTiter-Glo 48 h, stronger effect = higher value
[17] = Rieske KO mouse fibroblast survival, CellTiter-Glo 72 h

Calcium-activated potassium channel subunit alpha-1 (Homo sapiens) + Leucine-rich repeat-containing protein 26 (Homo sapiens), sequence (Q2I0M4 whole entry, looked up, one chain of several): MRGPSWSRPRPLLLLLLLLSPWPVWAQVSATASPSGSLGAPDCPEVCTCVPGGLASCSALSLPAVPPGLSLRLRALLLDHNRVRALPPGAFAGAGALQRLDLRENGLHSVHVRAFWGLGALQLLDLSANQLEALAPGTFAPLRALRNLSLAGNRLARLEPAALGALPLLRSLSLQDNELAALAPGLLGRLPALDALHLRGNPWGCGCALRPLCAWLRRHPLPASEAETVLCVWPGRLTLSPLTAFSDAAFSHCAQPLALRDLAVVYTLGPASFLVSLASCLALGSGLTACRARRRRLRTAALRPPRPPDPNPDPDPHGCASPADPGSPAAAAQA

O=c1[nH]c2ccccc2c2ccccc12
7660 and 2830: cell count [1, 14]
8280 and 2920: cell count [1, 15]
0.939 and 0.926: fold change [1, 13]
inactive: fold change [1, 12] 0.926 and 0.97 | z-score [2] 0.885 | log fold change Tl+ flux (F380Y) 0.027 | log fold change Tl+ flux (F380Y/beta1) 0.0377 | log fold change Tl+ flux (F380Y/beta2Delta) 0.0285 | log fold change Tl+ flux (F380Y/beta4) 0.0704 | log fold change Tl+ flux [3] -0.0148 | log fold change Tl+ flux (R275C) 0.0279 | log fold change Tl+ flux (R275C/beta1) -0.057 | log fold change Tl+ flux (R275C/beta2Delta) 0.0385 | log fold change Tl+ flux (R275C/beta4) -0.0579 | log fold change Tl+ flux (R275C/Slo1WT/beta2) -0.0287

O=C(OC1C[C@@H]2CC3C[C@H](C1)N2CC3=O)c1c[nH]c2ccccc12 (stereo not given in full)
72.3%: viability [4]
inactive: parasite load remaining [4] 52.7% | fluorescence ratio [5] 1.02 | inhibition [6] -2.84% | inhibition [7] -2.76% | fluorescence ratio [8] 1 | z-score [9] -0.0143 | mean signal [10] 222 | z-score [11, 16] 0.403 | log fold change Tl+ flux (F380Y) 0.0495 | log fold change Tl+ flux (F380Y/beta1) 0.0612 | log fold change Tl+ flux (F380Y/beta2Delta) 0.0379 | log fold change Tl+ flux (F380Y/beta4) 0.00589 | log fold change Tl+ flux [3] -0.004 | log fold change Tl+ flux (R275C) -0.0531 | log fold change Tl+ flux (R275C/beta1) 0.0632 | log fold change Tl+ flux (R275C/beta2Delta) 0.00308 | log fold change Tl+ flux (R275C/beta4) 0.022 | log fold change Tl+ flux (R275C/Slo1WT/beta2) 0.011
-0.707: z-score [11, 17]

O=c1ncc(F)c[nH]1
11100: cell count [1, 15]
9920: cell count [1, 14]
1.42: fold change [1, 13]
68.9%: viability [4]
inactive: parasite load remaining [4] 102% | fluorescence ratio [5] 1.06 | inhibition [6] 0.4% | inhibition [7] -3.95% | fluorescence ratio [8] 1.05 | z-score [9] -0.183 | mean signal [10] 283 | fold change [1, 12] 0.892 | z-score [2] 0.75 | log fold change Tl+ flux (F380Y) -0.0112 | log fold change Tl+ flux (F380Y/beta1) 0.016 | log fold change Tl+ flux (F380Y/beta2Delta) 0.0227 | log fold change Tl+ flux (F380Y/beta4) -0.00465 | log fold change Tl+ flux [3] 0.0169 | log fold change Tl+ flux (R275C) -0.0477 | log fold change Tl+ flux (R275C/beta1) 0.0224 | log fold change Tl+ flux (R275C/beta2Delta) -0.0499 | log fold change Tl+ flux (R275C/beta4) 0.00687 | log fold change Tl+ flux (R275C/Slo1WT/beta2) -0.000391

CCC(=C(c1ccccc1)c1ccc(OCCN(C)C)cc1)c1ccccc1
11.9: z-score [11, 17]
active: z-score [11, 16] 5.74
2.28 and 0.707: fold change [1, 13]
inactive: parasite load remaining [4] -1.78% | fluorescence ratio [5] 1.01 | inhibition [6] 0.45% | inhibition [7] 7.15% | fluorescence ratio [8] 0.9 | fold change [1, 12] 0.958 and 0.928 | z-score [2] -0.495 | log fold change Tl+ flux (F380Y) -0.00968 | log fold change Tl+ flux (F380Y/beta1) -0.0043 | log fold change Tl+ flux (F380Y/beta2Delta) -0.0174 | log fold change Tl+ flux (F380Y/beta4) -0.00798 | log fold change Tl+ flux [3] -0.0114 | log fold change Tl+ flux (R275C) -0.00676 | log fold change Tl+ flux (R275C/beta1) -0.0153 | log fold change Tl+ flux (R275C/beta2Delta) -0.0428 | log fold change Tl+ flux (R275C/beta4) 0.00537 | log fold change Tl+ flux (R275C/Slo1WT/beta2) 0.0353
4930 and 3010: cell count [1, 15]
31.4%: viability [4]
4730 and 2790: cell count [1, 14]

O=C(O[C@H]1[C@H](Oc2ccccc2COC(=O)C2(O)C=CCCC2=O)O[C@H](CO)[C@@H](O)[C@@H]1O)c1ccccc1 (stereo not given in full)
inactive: parasite load remaining [4] 48.8% | fluorescence ratio [5] 1 | inhibition [6] -0.22% | inhibition [7] -2.76% | fluorescence ratio [8] 0.99 | z-score [9] -0.65 | mean signal [10] 249 | log fold change Tl+ flux (F380Y) 0.0202 | log fold change Tl+ flux (F380Y/beta1) 0.0124 | log fold change Tl+ flux (F380Y/beta2Delta) -0.0274 | log fold change Tl+ flux (F380Y/beta4) 0.0177 | log fold change Tl+ flux [3] -0.0394 | log fold change Tl+ flux (R275C) 0.00346 | log fold change Tl+ flux (R275C/beta1) 0.0475 | log fold change Tl+ flux (R275C/beta2Delta) 0.0175 | log fold change Tl+ flux (R275C/beta4) 0.0193 | log fold change Tl+ flux (R275C/Slo1WT/beta2) 0.0101
72.8%: viability [4]

CC(C(O)c1ccc(O)cc1)N1CCC(Cc2ccccc2)CC1 (stereo not given)
inactive: fluorescence ratio [5] 1.03 | inhibition [6] -6.73% | inhibition [7] -4.72% | fluorescence ratio [8] 0.98 | z-score [9] -0.156 | mean signal [10] 233 | z-score [11, 16] -0.121 and -0.969 and -0.489 | z-score [2] -1.16 and -1.04 and -0.25 | log fold change Tl+ flux (F380Y) 0.0449 | log fold change Tl+ flux (F380Y/beta1) -0.0111 | log fold change Tl+ flux (F380Y/beta2Delta) 0.00326 | log fold change Tl+ flux (F380Y/beta4) 0.0228 | log fold change Tl+ flux (R275C/beta1) -0.0365 | log fold change Tl+ flux (R275C/beta4) -0.0303 | log fold change Tl+ flux (R275C/Slo1WT/beta2) 0.00646
-0.18 and -0.279 and 1.18: z-score [11, 17]
active: log fold change Tl+ flux [3] -0.0962 | log fold change Tl+ flux (R275C) -0.193 | log fold change Tl+ flux (R275C/beta2Delta) -0.218

CN(C)[C@@H]1C(=O)C(C(=O)NCN2CCCC2)=C(O)[C@@]2(O)C(=O)C3=C(O)c4c(O)cccc4[C@@](C)(O)C3CC12 (stereo not given in full)
active: fluorescence ratio [5] 0.68 | inhibition [7] 45.3% | fluorescence ratio [8] 0.76
10400: cell count [1, 15]
91.9% and 67.8%: viability [4]
9290: cell count [1, 14]
inactive: parasite load remaining [4] 77.2% and 69.4% | inhibition [6] -3.71% | z-score [9] 0.267 | mean signal [10] 213 | fold change [1, 12] 0.896 | log fold change Tl+ flux (F380Y) -0.0801 | log fold change Tl+ flux (F380Y/beta1) -0.00765 | log fold change Tl+ flux (F380Y/beta2Delta) -0.0371 | log fold change Tl+ flux (F380Y/beta4) -0.0313 | log fold change Tl+ flux [3] 0.0591 | log fold change Tl+ flux (R275C) 0 | log fold change Tl+ flux (R275C/beta1) -0.0252 | log fold change Tl+ flux (R275C/beta2Delta) 0.0108 | log fold change Tl+ flux (R275C/beta4) -0.0407 | log fold change Tl+ flux (R275C/Slo1WT/beta2) 0.0233
0.92: fold change [1, 13]
